Source: PubChem BioAssay (NCI)
The panel holds about 79,000 compounds, 15% with a hit somewhere; the sample as a whole holds those more often. Values without a mark were called inactive. Calls of active or inactive are those of the source. No stated cut-off is given here; in the data, active means growth inhibition above about 70%; inactive means the rest.

Columns and labels:
[1] = NCI Yeast Anticancer Drug Screen. Data for the rad50 strain (AID 155);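 further: 0% = growth of vehicle-only cultures of the same strain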; conditions: S. cerevisiae rad50 strain growth inhibition, hits give high values
How it was run: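 DNA repair mutant yeast, compound exposure, growth read-out; inhibition is taken relative to vehicle.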

[2] = NCI Yeast Anticancer Drug Screen. Data for the mec2-1 strain (AID 157); conditions: S. cerevisiae mec2-1 strain, hits give high values
How it was run: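 mec2-1 yeast strain, carrying an alteration in DNA damage repair or cell cycle control, was exposed to compounds; growth inhibition was measured relative to vehicle-treated controls.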

[3] = NCI Yeast Anticancer Drug Screen. Data for the sgs1 mgt1 strain (AID 161);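 further: 0% = growth of cultures given vehicle only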; conditions: S. cerevisiae sgs1 mgt1 strain, hits give high values
How it was run: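 This yeast growth screen uses a strain with defined DNA-repair lesions; compound-treated growth is compared with vehicle-treated growth.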

[4] = NCI Yeast Anticancer Drug Screen. Data for the cln2 rad14 strain (AID 165);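 further: 0% = growth equal to vehicle treated cultures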; conditions: S. cerevisiae cln2 rad14 strain, hits give high values
How it was run: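 Yeast carrying cln2 and rad14 alterations (cell cycle control and DNA damage repair) were exposed to compounds. Growth inhibition was measured against vehicle-treated controls.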

[5] = NCI Yeast Anticancer Drug Screen. Data for the bub3 strain (AID 167); conditions: S. cerevisiae bub3 mutant strain, hits give high values
How it was run: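 In this screen, a yeast mutant lacking normal mitotic checkpoint function is challenged with compound. Relative growth versus vehicle gives the inhibition value.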

[6] = NCI Yeast Anticancer Drug Screen. Data for the mlh1 rad18 strain (AID 175); conditions: S. cerevisiae mlh1 rad18 strain growth inhibition, hits give high values
How it was run: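 Growth inhibition of the yeast strain was measured after compound exposure and expressed relative to vehicle-treated controls. The strain carries defined defects in DNA damage repair.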

[7] = at 5.0 µM (retest, dose inferred, filed as 0.5)
[8] = at 50.0 µM (retest, dose inferred, filed as 5.0)

Row | SMILES | growth inhibition [1, 7] | growth inhibition [1, 8] | growth inhibition ([1]; at 50.0 µM) | growth inhibition [2, 7] | growth inhibition [2, 8] | growth inhibition ([2]; at 50.0 µM) | growth inhibition [3, 7] | growth inhibition [3, 8] | growth inhibition ([3]; at 50.0 µM) | growth inhibition [4, 7] | growth inhibition [4, 8] | growth inhibition ([4]; at 50.0 µM) | growth inhibition [5, 7] | growth inhibition [5, 8] | growth inhibition ([5]; at 50.0 µM) | growth inhibition [6, 7] | growth inhibition [6, 8] | growth inhibition ([6]; at 50.0 µM)
1 | CC(C)=CCc1c2c(c(O)c3c(=O)c(-c4ccc(O)cc4O)coc13)C=CC(C)(C)O2 | -20% | 95% (active) | 83.2% (active) | -13% | 97% (active) | 86% (active) | -11% | 95% (active) | 85.9% (active) | 15% | 97% (active) | 83.2% (active) | 26% | 96% (active) | 81.2% (active) | 7% | 95% (active) | 84.7% (active)
2 | CCOC(=O)Cc1csc2[n+]1C(=O)/C(=C/c1ccc(OC)c(OC)c1)S2 | -11% | 11% | 95.2% (active) | -14% | 10% | 94.2% (active) | -11% | 14% | 94.2% (active) | -1% | 8% | 93% (active) | -22% | -2% | 95.7% (active) | -17% | 17% | 93% (active)
3 | CSc1ccc(/C=C2\CNC/C(=C\c3ccc(SC)cc3)C2=O)cc1 | 12% | 18% | 47.4% | 15% | 19% | 55.2% | 26% | 32% | 69.8% | 23% | 29% | 46.9% | 17% | 23% | 35% | 24% | 33% | 71.6% (active)
4 | CSc1cc(N)nc(N)n1 | 3% | -4% | 73% (active) | 3% | 2% | 79.3% (active) | 4% | 14% | 80.3% (active) | 1% | 3% | 83.2% (active) | 1% | -3% | 38.9% | 2% | -6% | 93.4% (active)
5 | c1ccc2c(c1)Nc1ccc3ccccc3c1S2 | 3% | -1% | 47.8% | -50% | 3% | 15.2% | -1% | 13% | 41.5% | 4% | -12% | -39.9% | 30% | 3% | 48.6% | 3% | 13% | 66.5%
6 | Cn1cnc([N+](=O)[O-])c1S | 2% | 1% | -4.8% | -2% | 9% | 16.2% | 0% | -2% | 8.45% | -5% | 13% | 44% | 0% | 3% | -0.8% | 1% | 9% | 21.6%
7 | O=Cc1cc([N+](=O)[O-])ccc1O | 95% (active) | 99% (active) | 93.8% (active) | 98% (active) | 99% (active) | 96.7% (active) | 86% (active) | 99% (active) | 98.5% (active) | 96% (active) | 99% (active) | 74.2% (active) | 97% (active) | 99% (active) | 94.8% (active) | 98% (active) | 99% (active) | 97% (active)
8 | O=[N+]([O-])c1ccc(/C=N/NC2=CS(=O)(=O)C=C2)cc1 | 0% | 17% | 0.8% | -2% | 0% | 2.45% | -5% | 1% | 8.4% | -2% | 0% | 38% | -4% | 5% | 16.7% | -4% | 2% | 1.1%
9 | CC(Cc1ccccc1)N1C(=O)C=CC1=O (configuration not stated) | 45% | 98% (active) | 91.8% (active) | 92% (active) | 99% (active) | 93.5% (active) | 20% | 50% | 93.8% (active) | 77% (active) | 98% (active) | 91.5% (active) | 76% (active) | 99% (active) | 92.2% (active) | 47% | 98% (active) | 91.8% (active)
